Compound activity from PubChem.
Hits are enriched below; roughly 2% of the tested compounds scored in any of these assays.
TDP43 rescue: qHTS of TDP-43 Inhibitors; TDP-43 expressing yeast growth rescue, BacTiter-Glo, 24 h; Potency, µM (doses to about 46.1 µM), usual class: activators; 1.8% of 410,000 active; AID 652104, 2013; further: nearly all actives have a fitted effect of over 50% in size
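Yeast expressing TDP-43 (pregrown in raffinose, seeded at OD600=0.02 in galactose medium) exposed to compounds 24 hr at 30 deg C. Growth read by BacTiter-Glo luminescence; rescue of toxicity appears as increased signal.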
FUS suppressor: qHTS for Suppressors of FUS Proteinopathy: Primary screen using FUS-linked yeast assay; S. cerevisiae FUS-expressing, growth rescue, OD600, 24 h; Potency, µM (doses to about 76.6 µM), actives largely listed as activators; 0.24% of 390,000 active; AID 1347120, 2019; further: nearly all actives have a fitted effect of over 55% in size
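Yeast expressing FUS under galactose induction, OD 0.005 in 2% galactose medium; compounds in a dilution series, 24 h at 30C. Growth rescue by absorbance at 600 nm; CP55940 positive control, DMSO negative.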
LDHA block: qHTS assay for inhibitors of human lactate dehydrogenase. purified LDHA, NADH/diaphorase-resazurin fluorescence; hits give low values. activity change, % (values are at about 110 or 230 µM). 0.15% of 480,000 active; in the data active means activity change below about -30%; inconclusive means mostly about -25% to -30%
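Remaining NADH was detected by diaphorase (0.133 mg/mL) converting 37 µM resazurin to fluorescent resorufin, read at 0 and 20 minutes. The preceding 5-minute room-temperature reaction used 2 nM LDHA, 0.2 mM sodium pyruvate and 0.06 mM NADH at pH 7.4.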
Abeta yeast res: qHTS for compounds that reverse cellular toxicity of Amyloid beta (A-beta) peptide in yeast: Primary Screen; yeast expressing A-beta42, growth rescue, OD600, 48 h; response scale: 0% DMSO, 100% iron-clioquinol control; Potency, µM (top dose mostly 46.1 µM), actives largely listed as activators; 0.063% of 410,000 active; further: nearly all actives have a fitted effect of over 55% in size
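Yeast A-beta toxicity model in growth medium with pinned compounds, 48 h at 30 C; growth read as absorbance at 600 nm. Normalized to FeCl3/clioquinol equimolar mix (positive) and DMSO (negative).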
IDH1 R132H inh: qHTS for Inhibitors of mutant isocitrate dehydrogenase 1 (IDH1): qHTS. AID 602179, 2012. IDH1-R132H enzyme, NADPH consumption, diaphorase/resazurin fluorescence. 0.093% of 390,000 active. Potency, µM (doses to about 76.6 µM), actives largely listed as inhibitors. Isocitrate dehydrogenase [NADP] cytoplasmic (Homo sapiens), O75874; further: nearly all actives have a fitted effect of over 65% in size
Target sequence (O75874 whole entry R132H, stated change not applied): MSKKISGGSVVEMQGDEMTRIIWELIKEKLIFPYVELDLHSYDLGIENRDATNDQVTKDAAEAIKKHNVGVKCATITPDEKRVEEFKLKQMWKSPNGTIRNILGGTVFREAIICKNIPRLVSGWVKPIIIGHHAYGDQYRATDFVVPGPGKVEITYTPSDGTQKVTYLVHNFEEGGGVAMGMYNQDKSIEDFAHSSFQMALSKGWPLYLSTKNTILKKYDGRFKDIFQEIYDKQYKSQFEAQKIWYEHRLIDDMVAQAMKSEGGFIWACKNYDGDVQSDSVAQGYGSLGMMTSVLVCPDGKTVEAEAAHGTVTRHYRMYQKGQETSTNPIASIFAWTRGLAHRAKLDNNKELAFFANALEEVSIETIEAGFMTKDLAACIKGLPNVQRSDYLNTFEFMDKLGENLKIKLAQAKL
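IDH1-R132H (0.5 ug/mL) preincubated 30 min with compound, then NADPH (0.016 mM) and alpha-KG (2 mM) added; 80 min at RT, pH 7.5. Remaining NADPH coupled via diaphorase/resazurin to fluorescence (540/590 nm); concentration-response curves normalized to no-enzyme control.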
aSyn rescue: qHTS of alpha-syn Inhibitors; Yeast expressing alpha-synuclein, growth rescue, BacTiter-Glo, 24 h; Potency, µM (titrated, usually from 46.1 µM), hits mostly activators; 0.14% of 370,000 active; further: nearly all actives have a fitted effect of over 65% in size
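Screening used galactose-induced yeast with toxic alpha-synuclein levels, exposed to compound for 24 hr at 30 deg C. Cell growth, read with BacTiter-Glo luminescence, gave the measured signal.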
Numbers stand for hits; – = inactive; ? = inconclusive; · = no result shown; [ ] = another dose, or the depositor's remark. Unless noted, the call rests on the fitted dose curve; in most records, active means well fitted curve in the direction sought with a large enough effect; inconclusive means small, poorly fitted or top-dose-only effect, or another doubt; inactive means no such curve, though single readings can be large; an effect the other way counts as inactive or inconclusive.

SMILES | TDP43 rescue | FUS suppressor | LDHA block | Abeta yeast res | IDH1 R132H inh | aSyn rescue
CC1CCCCN1C(=O)CSc1c2c(nc3cc(Cl)ccc13)CCCC2 (stereo not given) | – | – | – | – | – | ·
CSc1ccc(-c2nc3cnccn3c2Nc2ccc3c(c2)OCO3)cc1 | 25.1µM | – | – | – | – | –
O=C(Nc1cc(Cl)cc(Cl)c1)c1ccc(F)c(S(=O)(=O)NCc2ccccc2Cl)c1 | – | – | – | – | – | ·
COc1ccc(C2Nc3ccccc3C(=O)N2Cc2ccncc2)cc1COc1ccc(NC(C)=O)cc1 (stereo not given) | · | – | – | · | · | ·
C=CCn1c(SCc2ccc(C#N)cc2)nnc1-c1ccco1 | · | – | · | · | · | ·
COc1ccc(C(=O)NC2CCCc3ccccc32)cc1Br (stereo not given) | 14µM | – | – | – | – | –
COc1cc(/C=C(/C#N)C(=O)c2ccccc2)ccc1OC(F)F | · | · | – | · | · | ·
Cc1ccc(S(=O)(=O)N2C(c3cccc(Cl)c3)CC=C(C(=O)O)C2c2cccc(Cl)c2)cc1 (stereo not given) | – | – | – | – | · | –
CCC(=O)c1ccccc1OCCCn1cncn1 | – | – | – | – | – | –
CC(C)c1cccc(-c2csc(C(O)c3ccc(F)c(F)c3)n2)c1 (stereo not given) | – | – | – | – | · | –
COc1ccc(Cc2c(-c3ccccc3)nc3ccc(Cl)cn23)c(C)c1 | – | – | – | – | · | –
CCOc1ccc(N2CC(c3nc4ccccc4n3Cc3ccccc3F)CC2=O)cc1 (stereo not given) | – | – | – | – | – | ·
CCc1ccccc1S(=O)(=O)Cc1ccc(C(=O)NCc2ccc(Cl)cc2)o1 | 35µM | – | – | – | – | ·
Fc1cccc(Cl)c1CSc1nnc(CNc2ccccc2)o1 | 18µM | – | – | – | – | ?
Cc1cccc(C)c1OCC(=O)Nc1ccccc1C(=O)O | · | · | – | · | · | ·
O=C(c1cc(-c2ccco2)nc2ccccc12)N1CCCC(C(F)(F)F)C1 (stereo not given) | 35.5µM | – | – | – | – | –
COc1ccc(NC(=S)N2CCN(C(c3ccccc3)c3ccccc3)CC2)cc1OC | – | · | – | ? | – | –
O=[N+]([O-])c1ccc2[nH]c(O)c(N=NC(=S)Nc3cccnc3)c2c1 | 10µM | – | – | – | – | –
Cc1ccccc1-c1nc2ccc(NC(=O)C3CC3)cc2o1 | · | · | – | · | · | ·
CCn1c(SCC(=O)Nc2ccc3c(c2)c2ccccc2n3CC)nnc1-c1ccco1 | – | 25µM | – | – | – | –
COc1cc(Cl)c(C)cc1NC(=O)CSc1ncc(S(=O)(=O)c2ccc(C(C)(C)C)cc2)c(=O)[nH]1 | – | – | -39 | – | – | ·
CCOC(=O)CN1C(=O)S/C(=C/c2cc(C)n(C)c2C)C1=O | ? | – | – | – | – | –
COc1cccc(-c2cc(C(=O)N3CCN(c4ncccn4)CC3)c3ccccc3n2)c1 | 17.8µM | · | – | – | – | –
Cc1ccc2c(c1)Oc1ccc([N+](=O)[O-])cc1C(=O)N2 | –[9.22 µM] | – | – | – | – | –
CN(CC(=O)Nc1ccc(Cl)cc1)Cc1ncc(-c2ccc(F)cc2)o1 | · | · | – | · | · | ·
SMILES | TDP43 rescue | FUS suppressor | LDHA block | Abeta yeast res | IDH1 R132H inh | aSyn rescue
O=C(c1cc(-c2cccs2)on1)N1CCN(c2ccc(F)cc2)CC1 | – | – | – | – | – | –
COc1cc(O)c(C(CC(=O)N2CCCC2)c2ccc3c(c2)OCO3)c(OC)c1 (stereo not given) | – | – | – | – | – | –
Clc1cccc(CNc2ncnc3c2nc2n3CCCC2)c1 | 13µM | – | – | ? | – | ·
O=C(Nc1ccc(Cl)cn1)C1C(c2ccccc2)C1(Cl)Cl (stereo not given) | 13µM | – | – | – | – | –
O=C(OCc1nnc(-c2ccccc2)o1)c1ccc(CO)cc1 | – | – | – | – | – | –
CCN(CC)c1ccc2c(c1)oc(=O)c1c(Cl)cc(=O)oc12 | – | · | – | – | ? | 13µM
COC(=O)C[C@H]1C=C[C@@H](NC(=O)Cc2cccnc2)[C@@H](CO)O1 | – | – | – | – | · | –
Cc1ccc(C(=O)OCc2nnc(-c3ccccc3)o2)o1 | 18µM | – | – | – | – | –
CCCN1CCN(c2cc(C(=O)O)c3cc(NC(=O)C(C)C)ccc3n2)CC1 | · | · | – | · | · | ·
O=C(Nc1ccc(F)c(F)c1)c1cc(S(=O)(=O)NC2CCCCCC2)ccc1F | ? | – | – | – | – | ·
O=C1NC(c2cccc(Cl)c2)Oc2ccccc21 (stereo not given) | ? | – | – | – | – | –
O=C(/C=C/c1ccc(-c2ccccc2)s1)N(Cc1ccco1)C1CC1 | · | · | – | · | · | ·
Cc1noc(/C=C/c2nn(C)cc2Cl)c1[N+](=O)[O-] | 13µM | – | – | – | – | –
CC(Sc1nc2ccccc2s1)C(=O)Nc1nnc(C(C)C)s1 (stereo not given) | 25µM | – | – | – | – | –
CCc1c(C)sc(NC(=O)c2ccccc2C)c1C#N | · | · | – | · | · | ·
COc1ccccc1CN=c1c([N+](=O)[O-])nn(-c2ccc3c(c2)OCCO3)n1O | 17.8µM | – | – | – | – | –
Nn1c(SCc2ncc(-c3ccccc3)o2)nnc1-c1ccccc1F | · | · | – | · | · | ·
O=C(Nc1ccc(NC(=O)c2cccs2)cc1)c1ccc2c(c1)OCCO2 | – | – | – | – | – | ?
Cc1cccc(Cn2cccc2CNS(=O)(=O)c2ccccc2F)c1 | 20µM | – | – | – | – | ·
CC(=O)Nc1ccccc1OCC(=O)c1cc(C)n(Cc2cccs2)c1C | 22µM | – | – | – | – | –
COc1ccc(CNS(=O)(=O)c2cc(C(=O)Nc3cc(Cl)cc(Cl)c3)ccc2F)cc1 | 14µM | – | – | – | – | ·
Cc1ccc(C(=O)NCc2ccc3c(c2)OCO3)cc1C | ? | – | – | – | – | –
Cc1ccc(Nc2c(-c3ccc(C)o3)nc3ccccn23)cc1 | · | · | – | · | · | –
CC1=CC(=O)c2ccc3c4c(ccc1c24)CC3 | · | · | – | · | · | ·
CN(C)C(=O)CCS(=O)(=O)Cc1coc(-c2ccc(F)cc2)n1 | · | · | -34 | · | · | ·
Cc1c(Cl)cccc1NC(=S)NCCc1ccc(Cl)cc1 | ? | – | – | 10µM | – | –
COc1ccc(-c2csc(-n3cccn3)n2)cc1 | 10µM | – | – | – | – | –
CCOC(=O)c1cnc2ccc(OCC)cc2c1N1CCN(c2cccc(Cl)c2)CC1 | 20µM | ? | – | – | – | ·
